Reference: PMC7862700, “An all-to-all approach to the identification of sequence-specific readers for epigenetic DNA modifications on cytosine”

How the values were obtained:
Assay in all cases: DAPPL (digital affinity profiling via proximity ligation, sequencing); 10 mM Tris-HCl pH 7.5, 50 mM NaCl, 1 mM DTT, 4% glycerol, room temperature, 30 min; GST-TFs on glutathione beads, 16-mer random dsDNA library, 0.1% formaldehyde crosslink after washing; high values mean tight binding
FEV = biological target: T1, FEV (Homo sapiens, UniProt Q99581 1-238); settings: protein: recombinant; tags: N-terminal GST; dsDNA, one strand shown
T1 sequence: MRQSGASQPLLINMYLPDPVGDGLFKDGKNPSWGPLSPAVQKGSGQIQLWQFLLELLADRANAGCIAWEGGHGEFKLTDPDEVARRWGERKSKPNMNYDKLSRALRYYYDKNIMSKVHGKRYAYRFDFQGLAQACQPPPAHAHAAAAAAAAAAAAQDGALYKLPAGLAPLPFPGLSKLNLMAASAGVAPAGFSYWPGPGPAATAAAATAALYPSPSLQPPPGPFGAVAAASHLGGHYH
Procedure, shortened: (§1)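 Human transcription factors were made in yeast as GST fusions, captured on glutathione beads and barcoded with DNA. With a tag-only sample included, the pool was incubated with 200 nmole of a random double-stranded 16-mer DNA library in Tris/NaCl/DTT/glycerol buffer at room temperature for 30 min, then crosslinked with 0.1% formaldehyde after washing, ligated by proximity, amplified and sequenced. For binding signal, each hexamer's read frequency for a factor is divided by its frequency for the tag-only sample.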

ETV5 = ETV5 (Homo sapiens, UniProt P41161 1-510); settings: protein: recombinant; tags: N-terminal GST; dsDNA, one strand shown
Procedure, shortened: as §1

HSF1 = HSF1 (Homo sapiens, UniProt Q00613 1-529); settings: protein: recombinant; tags: N-terminal GST; chain copies: 3; dsDNA, one strand shown
Procedure, shortened: as §1

SPIC = biological target: T2, SPIC (Homo sapiens, UniProt Q8N5J4 1-248); settings: protein: recombinant; tags: N-terminal GST; dsDNA, one strand shown
T2 sequence: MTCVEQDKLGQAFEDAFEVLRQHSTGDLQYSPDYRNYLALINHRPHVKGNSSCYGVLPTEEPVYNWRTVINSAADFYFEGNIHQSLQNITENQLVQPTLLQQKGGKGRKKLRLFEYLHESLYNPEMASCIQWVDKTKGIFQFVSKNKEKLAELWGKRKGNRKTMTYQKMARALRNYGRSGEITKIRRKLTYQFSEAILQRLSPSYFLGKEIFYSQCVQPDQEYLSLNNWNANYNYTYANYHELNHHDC
Procedure, shortened: as §1

ELF4 = ELF4 (Homo sapiens, UniProt Q99607 1-663); settings: protein: recombinant; tags: N-terminal GST; dsDNA, one strand shown
Procedure, shortened: as §1

ELK4 = biological target: T3, ELK4 (Homo sapiens, UniProt P28324-2 1-405); settings: protein: recombinant; tags: N-terminal GST; dsDNA, one strand shown
T3 sequence: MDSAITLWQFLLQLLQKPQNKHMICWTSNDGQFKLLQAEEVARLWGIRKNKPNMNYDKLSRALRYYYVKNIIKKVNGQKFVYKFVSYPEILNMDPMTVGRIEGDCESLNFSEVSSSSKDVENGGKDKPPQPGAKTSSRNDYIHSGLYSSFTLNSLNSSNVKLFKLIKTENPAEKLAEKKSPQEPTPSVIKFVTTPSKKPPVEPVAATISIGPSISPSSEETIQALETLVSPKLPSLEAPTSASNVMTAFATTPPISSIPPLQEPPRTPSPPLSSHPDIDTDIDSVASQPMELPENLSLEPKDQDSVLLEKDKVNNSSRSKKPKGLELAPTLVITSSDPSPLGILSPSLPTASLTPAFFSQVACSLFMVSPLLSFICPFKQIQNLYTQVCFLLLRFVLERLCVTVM
Procedure, shortened: as §1

ETV2 = biological target: T4, ETV2 (Homo sapiens, UniProt O00321 1-342); settings: protein: recombinant; tags: N-terminal GST; dsDNA, one strand shown
T4 sequence: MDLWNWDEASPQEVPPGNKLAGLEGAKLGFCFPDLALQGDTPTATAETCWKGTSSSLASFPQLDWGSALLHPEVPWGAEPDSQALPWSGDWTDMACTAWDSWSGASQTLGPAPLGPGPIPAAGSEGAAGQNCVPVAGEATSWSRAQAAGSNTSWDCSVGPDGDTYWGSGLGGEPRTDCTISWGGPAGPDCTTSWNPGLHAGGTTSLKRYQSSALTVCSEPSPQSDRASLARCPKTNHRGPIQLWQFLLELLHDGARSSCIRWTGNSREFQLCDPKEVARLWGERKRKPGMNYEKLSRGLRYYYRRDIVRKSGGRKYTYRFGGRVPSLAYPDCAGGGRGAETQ
Procedure, shortened: as §1

ELF3 = biological target: T5, ELF3 (Homo sapiens, UniProt P78545 1-371); settings: protein: recombinant; tags: N-terminal GST; dsDNA, one strand shown
T5 sequence: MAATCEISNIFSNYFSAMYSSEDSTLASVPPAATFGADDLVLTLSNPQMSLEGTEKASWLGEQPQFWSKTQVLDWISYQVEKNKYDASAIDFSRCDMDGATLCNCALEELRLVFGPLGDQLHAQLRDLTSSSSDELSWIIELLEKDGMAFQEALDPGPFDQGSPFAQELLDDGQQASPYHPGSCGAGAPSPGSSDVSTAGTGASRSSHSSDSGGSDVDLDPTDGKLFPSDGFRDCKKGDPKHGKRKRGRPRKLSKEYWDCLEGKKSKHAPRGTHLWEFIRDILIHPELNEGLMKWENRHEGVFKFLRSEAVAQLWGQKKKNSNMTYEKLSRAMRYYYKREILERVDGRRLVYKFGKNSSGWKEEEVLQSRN
Procedure, shortened: as §1

CRX = CRX (Homo sapiens, UniProt O43186 1-299); settings: protein: recombinant; tags: N-terminal GST; dsDNA, one strand shown
Procedure, shortened: as §1

ETV1 = ETV1 (Homo sapiens, UniProt P50549 1-477); settings: protein: recombinant; tags: N-terminal GST; dsDNA, one strand shown
Procedure, shortened: as §1

ERF = biological target: T6, ERF (Homo sapiens, UniProt P50548 1-548); settings: protein: recombinant; tags: N-terminal GST; dsDNA, one strand shown
T6 sequence: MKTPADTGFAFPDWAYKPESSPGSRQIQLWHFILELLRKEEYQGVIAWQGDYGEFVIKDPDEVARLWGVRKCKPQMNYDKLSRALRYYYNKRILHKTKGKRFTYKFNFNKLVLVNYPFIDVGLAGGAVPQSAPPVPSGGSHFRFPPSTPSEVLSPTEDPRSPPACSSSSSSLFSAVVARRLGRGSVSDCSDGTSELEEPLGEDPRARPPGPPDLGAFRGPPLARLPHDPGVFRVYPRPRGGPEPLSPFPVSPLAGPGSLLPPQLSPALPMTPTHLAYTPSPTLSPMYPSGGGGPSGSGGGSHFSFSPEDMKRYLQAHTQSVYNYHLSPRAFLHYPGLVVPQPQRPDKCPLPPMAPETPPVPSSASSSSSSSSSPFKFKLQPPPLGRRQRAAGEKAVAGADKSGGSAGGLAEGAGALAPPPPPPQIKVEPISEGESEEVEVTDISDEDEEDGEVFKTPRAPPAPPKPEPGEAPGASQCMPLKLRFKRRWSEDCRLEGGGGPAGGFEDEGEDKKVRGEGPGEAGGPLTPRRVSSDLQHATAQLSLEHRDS
Procedure, shortened: as §1

ETV3L = biological target: T7, ETV3L (Homo sapiens, UniProt Q6ZN32 1-361); settings: protein: recombinant; tags: N-terminal GST; dsDNA, one strand shown
T7 sequence: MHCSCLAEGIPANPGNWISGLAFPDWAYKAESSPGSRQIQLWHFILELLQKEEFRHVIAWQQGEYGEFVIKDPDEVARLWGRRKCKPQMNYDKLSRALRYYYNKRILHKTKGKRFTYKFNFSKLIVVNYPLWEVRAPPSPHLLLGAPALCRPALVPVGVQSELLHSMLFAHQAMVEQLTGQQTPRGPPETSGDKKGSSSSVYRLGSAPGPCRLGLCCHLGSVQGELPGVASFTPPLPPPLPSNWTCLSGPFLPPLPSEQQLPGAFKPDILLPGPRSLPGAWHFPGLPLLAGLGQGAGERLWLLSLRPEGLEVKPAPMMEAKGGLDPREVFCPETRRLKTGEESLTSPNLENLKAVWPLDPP
Procedure, shortened: as §1

ETS2 = biological target: T8, ETS2 (Homo sapiens, UniProt P15036 1-469); settings: protein: recombinant; tags: N-terminal GST; dsDNA, one strand shown
T8 sequence: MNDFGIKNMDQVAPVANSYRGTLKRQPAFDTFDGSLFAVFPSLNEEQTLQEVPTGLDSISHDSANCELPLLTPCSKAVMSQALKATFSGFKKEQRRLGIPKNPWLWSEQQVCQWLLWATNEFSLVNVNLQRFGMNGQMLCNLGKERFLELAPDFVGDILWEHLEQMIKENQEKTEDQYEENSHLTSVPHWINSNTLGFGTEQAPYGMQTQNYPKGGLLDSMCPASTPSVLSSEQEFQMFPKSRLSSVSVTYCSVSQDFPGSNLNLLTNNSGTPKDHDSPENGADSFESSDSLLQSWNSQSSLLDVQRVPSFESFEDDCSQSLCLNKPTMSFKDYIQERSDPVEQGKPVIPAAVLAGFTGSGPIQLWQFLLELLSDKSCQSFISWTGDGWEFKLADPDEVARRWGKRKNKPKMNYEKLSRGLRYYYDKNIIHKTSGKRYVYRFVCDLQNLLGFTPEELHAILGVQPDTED
Procedure, shortened: as §1

SPDEF = biological target: T9, SPDEF (Homo sapiens, UniProt O95238 1-335); settings: protein: recombinant; tags: N-terminal GST; dsDNA, one strand shown
T9 sequence: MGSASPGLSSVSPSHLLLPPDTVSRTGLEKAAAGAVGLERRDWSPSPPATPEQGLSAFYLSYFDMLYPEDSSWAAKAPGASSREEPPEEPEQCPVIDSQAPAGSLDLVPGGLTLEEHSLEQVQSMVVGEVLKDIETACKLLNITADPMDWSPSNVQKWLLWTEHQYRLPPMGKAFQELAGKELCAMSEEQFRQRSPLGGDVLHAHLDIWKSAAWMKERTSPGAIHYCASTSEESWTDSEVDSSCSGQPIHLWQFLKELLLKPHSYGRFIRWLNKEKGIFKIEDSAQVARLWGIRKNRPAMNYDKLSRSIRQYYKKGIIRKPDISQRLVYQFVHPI
Procedure, shortened: as §1

ETV7 = biological target: T10, ETV7 (Homo sapiens, UniProt Q9Y603 1-341); settings: protein: recombinant; tags: N-terminal GST; dsDNA, one strand shown
T10 sequence: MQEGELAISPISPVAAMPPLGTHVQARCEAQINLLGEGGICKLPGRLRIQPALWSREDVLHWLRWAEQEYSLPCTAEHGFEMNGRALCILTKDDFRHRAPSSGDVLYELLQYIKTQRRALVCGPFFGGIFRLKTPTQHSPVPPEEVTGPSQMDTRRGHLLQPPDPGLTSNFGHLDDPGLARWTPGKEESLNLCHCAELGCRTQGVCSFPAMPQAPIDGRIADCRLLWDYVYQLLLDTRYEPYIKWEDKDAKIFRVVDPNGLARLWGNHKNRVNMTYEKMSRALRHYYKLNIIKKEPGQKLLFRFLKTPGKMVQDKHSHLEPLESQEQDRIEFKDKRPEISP
Procedure, shortened: as §1

ELF5 = biological target: T11, ELF5 (Homo sapiens, UniProt Q9UKW6-2 1-255); settings: protein: recombinant; tags: N-terminal GST; dsDNA, one strand shown
T11 sequence: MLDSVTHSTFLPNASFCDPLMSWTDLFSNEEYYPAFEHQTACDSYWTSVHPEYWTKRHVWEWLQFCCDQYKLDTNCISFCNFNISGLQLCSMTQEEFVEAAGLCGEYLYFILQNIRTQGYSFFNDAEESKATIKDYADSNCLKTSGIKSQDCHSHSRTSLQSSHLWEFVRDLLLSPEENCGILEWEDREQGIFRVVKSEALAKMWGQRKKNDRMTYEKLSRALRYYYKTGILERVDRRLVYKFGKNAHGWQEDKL
Procedure, shortened: as §1

ETV3 = biological target: T12, ETV3 (Homo sapiens, UniProt P41162-2 1-143); settings: protein: recombinant; tags: N-terminal GST; dsDNA, one strand shown
T12 sequence: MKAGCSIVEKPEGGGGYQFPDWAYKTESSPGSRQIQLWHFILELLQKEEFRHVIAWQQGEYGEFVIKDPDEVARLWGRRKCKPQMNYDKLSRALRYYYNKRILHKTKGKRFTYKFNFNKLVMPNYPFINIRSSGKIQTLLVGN
Procedure, shortened: as §1

ETV6 = ETV6 (Homo sapiens, UniProt P41212 1-452); settings: protein: recombinant; tags: N-terminal GST; dsDNA, one strand shown
Procedure, shortened: as §1

Chain of ETV6 (P41212 whole entry): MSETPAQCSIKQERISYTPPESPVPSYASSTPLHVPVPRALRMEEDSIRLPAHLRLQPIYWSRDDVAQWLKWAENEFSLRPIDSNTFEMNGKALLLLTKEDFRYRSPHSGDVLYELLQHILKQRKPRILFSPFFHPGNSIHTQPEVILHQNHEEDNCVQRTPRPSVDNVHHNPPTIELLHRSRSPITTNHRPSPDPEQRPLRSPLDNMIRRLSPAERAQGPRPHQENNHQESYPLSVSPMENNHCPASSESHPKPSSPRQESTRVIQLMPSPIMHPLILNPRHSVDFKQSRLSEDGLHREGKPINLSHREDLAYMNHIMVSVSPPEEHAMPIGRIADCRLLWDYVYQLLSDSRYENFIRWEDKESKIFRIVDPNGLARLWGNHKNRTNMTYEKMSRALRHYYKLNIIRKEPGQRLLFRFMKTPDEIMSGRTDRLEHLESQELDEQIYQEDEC
Chain of ETV5 (P41161 whole entry): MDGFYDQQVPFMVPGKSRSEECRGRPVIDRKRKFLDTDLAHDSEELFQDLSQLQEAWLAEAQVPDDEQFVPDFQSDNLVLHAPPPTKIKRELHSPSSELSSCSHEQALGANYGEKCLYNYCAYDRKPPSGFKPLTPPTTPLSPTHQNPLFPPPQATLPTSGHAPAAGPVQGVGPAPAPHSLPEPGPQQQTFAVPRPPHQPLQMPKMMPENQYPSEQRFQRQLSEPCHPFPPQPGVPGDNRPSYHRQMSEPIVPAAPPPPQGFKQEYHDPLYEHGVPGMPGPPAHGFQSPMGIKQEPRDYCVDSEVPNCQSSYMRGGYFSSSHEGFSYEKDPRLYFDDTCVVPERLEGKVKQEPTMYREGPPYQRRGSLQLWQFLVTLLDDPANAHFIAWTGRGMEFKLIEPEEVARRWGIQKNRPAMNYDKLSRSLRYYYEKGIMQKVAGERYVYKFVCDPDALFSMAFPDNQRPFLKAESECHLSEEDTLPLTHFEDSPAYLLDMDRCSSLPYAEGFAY
Chain of ELF4 (Q99607 whole entry): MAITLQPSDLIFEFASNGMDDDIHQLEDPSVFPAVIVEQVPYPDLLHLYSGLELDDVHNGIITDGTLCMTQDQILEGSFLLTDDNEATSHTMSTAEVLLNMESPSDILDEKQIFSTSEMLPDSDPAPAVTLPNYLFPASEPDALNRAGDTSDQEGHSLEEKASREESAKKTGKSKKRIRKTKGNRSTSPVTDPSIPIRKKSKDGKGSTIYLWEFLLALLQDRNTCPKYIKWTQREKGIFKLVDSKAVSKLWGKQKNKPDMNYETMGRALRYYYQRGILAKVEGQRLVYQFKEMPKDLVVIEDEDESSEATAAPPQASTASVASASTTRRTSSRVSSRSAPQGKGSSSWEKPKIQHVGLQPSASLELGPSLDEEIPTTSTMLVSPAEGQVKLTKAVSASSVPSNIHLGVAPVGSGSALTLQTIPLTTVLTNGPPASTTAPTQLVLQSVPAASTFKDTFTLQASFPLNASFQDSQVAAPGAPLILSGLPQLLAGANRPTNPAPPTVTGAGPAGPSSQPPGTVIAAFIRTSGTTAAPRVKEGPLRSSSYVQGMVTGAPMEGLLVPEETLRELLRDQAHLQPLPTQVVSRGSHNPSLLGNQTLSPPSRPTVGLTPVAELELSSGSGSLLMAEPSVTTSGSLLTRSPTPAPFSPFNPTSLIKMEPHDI
Chain of CRX (O43186 whole entry): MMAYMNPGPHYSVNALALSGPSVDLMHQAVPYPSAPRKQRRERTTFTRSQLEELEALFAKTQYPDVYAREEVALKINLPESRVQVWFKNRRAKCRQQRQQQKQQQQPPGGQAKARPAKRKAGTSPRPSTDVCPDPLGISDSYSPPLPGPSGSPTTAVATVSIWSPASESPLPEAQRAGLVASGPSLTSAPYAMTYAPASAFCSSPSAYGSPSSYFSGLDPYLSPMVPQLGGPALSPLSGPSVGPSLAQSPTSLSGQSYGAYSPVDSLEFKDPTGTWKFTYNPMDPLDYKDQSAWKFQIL
Chain of HSF1 (Q00613 whole entry): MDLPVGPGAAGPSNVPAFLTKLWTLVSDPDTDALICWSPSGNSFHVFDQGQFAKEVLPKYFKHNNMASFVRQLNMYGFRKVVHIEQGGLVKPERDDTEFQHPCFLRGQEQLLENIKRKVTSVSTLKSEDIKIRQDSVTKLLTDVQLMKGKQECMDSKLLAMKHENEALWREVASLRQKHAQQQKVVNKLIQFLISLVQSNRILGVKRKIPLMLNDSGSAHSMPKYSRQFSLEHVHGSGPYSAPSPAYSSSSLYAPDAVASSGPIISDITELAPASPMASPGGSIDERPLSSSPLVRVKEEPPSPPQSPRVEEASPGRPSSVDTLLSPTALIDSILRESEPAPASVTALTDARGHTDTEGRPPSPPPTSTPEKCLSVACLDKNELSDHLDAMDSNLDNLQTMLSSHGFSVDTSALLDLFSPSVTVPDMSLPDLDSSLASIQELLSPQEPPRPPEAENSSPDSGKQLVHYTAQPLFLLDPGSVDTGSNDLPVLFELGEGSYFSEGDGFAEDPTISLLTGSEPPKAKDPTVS
Chain of ETV1 (P50549 whole entry): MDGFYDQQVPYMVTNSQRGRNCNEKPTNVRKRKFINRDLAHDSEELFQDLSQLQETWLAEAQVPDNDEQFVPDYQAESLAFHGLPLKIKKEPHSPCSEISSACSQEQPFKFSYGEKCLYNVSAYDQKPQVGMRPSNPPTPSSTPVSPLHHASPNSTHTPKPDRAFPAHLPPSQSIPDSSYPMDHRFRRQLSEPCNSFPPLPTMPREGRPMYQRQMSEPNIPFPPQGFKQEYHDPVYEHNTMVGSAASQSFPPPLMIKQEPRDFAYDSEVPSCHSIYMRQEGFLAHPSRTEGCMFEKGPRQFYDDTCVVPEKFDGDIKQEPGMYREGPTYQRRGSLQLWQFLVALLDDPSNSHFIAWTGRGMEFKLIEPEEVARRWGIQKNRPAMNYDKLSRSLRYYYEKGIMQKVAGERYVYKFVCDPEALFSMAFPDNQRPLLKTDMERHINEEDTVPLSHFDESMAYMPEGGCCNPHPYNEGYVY

Sequence: TTACTT
- binding signal (FEV): 1.55 fold enrichment (6-mer frequency, TF over GST control)
- binding signal (ETV5): 1.53 fold enrichment (6-mer frequency, TF over GST control)
- binding signal (HSF1): 1.41 fold enrichment (6-mer frequency, TF over GST control)
- binding signal (SPIC): 1.33 fold enrichment (6-mer frequency, TF over GST control)
- binding signal (ELF4): 1.46 fold enrichment (6-mer frequency, TF over GST control)
- binding signal (ELK4): 1.33 fold enrichment (6-mer frequency, TF over GST control)
- binding signal (ETV2): 1.66 fold enrichment (6-mer frequency, TF over GST control)
- binding signal (ELF3): 1.75 fold enrichment (6-mer frequency, TF over GST control)
- binding signal (CRX): 1.95 fold enrichment (6-mer frequency, TF over GST control)
- binding signal (ETV1): 1.55 fold enrichment (6-mer frequency, TF over GST control)
- binding signal (ERF): 1.49 fold enrichment (6-mer frequency, TF over GST control)
- binding signal (ETV3L): 1.37 fold enrichment (6-mer frequency, TF over GST control)
- binding signal (ETS2): 1.48 fold enrichment (6-mer frequency, TF over GST control)
- binding signal (SPDEF): 1.45 fold enrichment (6-mer frequency, TF over GST control)
- binding signal (ETV7): 1.43 fold enrichment (6-mer frequency, TF over GST control)
- binding signal (ELF5): 1.54 fold enrichment (6-mer frequency, TF over GST control)
- binding signal (ETV3): 1.58 fold enrichment (6-mer frequency, TF over GST control)
- binding signal (ETV6): 1.62 fold enrichment (6-mer frequency, TF over GST control)
